Hit rate of the full screen: of about 360,000 compounds, about 3,700 (1%) were called active. Not shown: some 2% with an inconclusive outcome.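 Rule for the calls: active = normalized GFP-positive differentiation at or above the plate's own cutoff, the solvent-only control mean plus 3 SD; inconclusive = no clear call, values can overlap the other calls; inactive = the rest.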 The full list was thinned out, with actives kept by preference.
Assay: induction of myeloid progenitor differentiation, primary screen, cell-based, flow cytometry, MLPCN library (AID 624256);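 for GFP+ MAC1+ double positive: cells exposed to compound for four days before flow analysis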;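 for normalized GFP-positive differentiation: cells exposed to compound for four days before flow analysis; 0% = DMSO wells and 100% = fulvestrant positive control at 5 µM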
Details: ER-HoxA9 myeloid progenitors, lysozyme-GFP differentiation, at 10 µM; GFP+ MAC1+ double positive: measured here: differentiation confirmed by MAC1 staining, stronger effect = higher value; normalized GFP-positive differentiation: stronger effect = higher value

Row | Compound | GFP+ MAC1+ double positive [%] | outcome | normalized GFP-positive differentiation
1 | CC(C)Nc1nc(NCCOc2ccccc2Cl)c2sccc2n1 | 1 | inactive | –
2 | CCSc1nc(-c2ccc(OC)cc2)cc(-c2ccc(OC)cc2)c1C#N | 7.7 | inactive | –
3 | Cc1c(-c2ccccc2)cn2c1-c1ccc(C)n1CC2 | 1.4 | – | 31.7% (active)
4 | CCOC(=O)[C@]12CCC=C1N(Cc1ccccc1)C(=O)[C@H](CC(=O)N1CCCC1)C2 | 0.9 | inactive | –
5 | CS(=O)(=O)N1CCN(c2ccc(C(=O)NC3C4CC5CC(C4)CC3C5)cc2[N+](=O)[O-])CC1 (stereo not drawn) | 1 | inactive | –
6 | C[C@@H]1CC2=C(C(=O)OC(C)(C)O2)[C@@H](C2CC2)O1 | 0.7 | inactive | –
7 | CCC(C(=O)NCc1ccccc1)n1c(Cc2cc(F)cc(F)c2)nc2ccccc21 (stereo not drawn) | 2 | inactive | –
8 | COc1cc(OC)cc(-c2nc3ccccc3c(=O)n2NC(=O)c2cccnc2Cl)c1 | 0.9 | inactive | –
9 | CCOC(=O)[C@]12CCC=C1N(Cc1ccco1)C(=O)[C@H](CC(=O)NCc1cccc(C(F)(F)F)c1)C2 | 1.6 | inactive | –
10 | COc1ccc(N2CCN(c3ccc([N+](=O)[O-])nc3)CC2)cc1 | 0.9 | inactive | –
11 | COc1ccc(CN2CCC(C)(Oc3cccc(F)c3)C2)c2ccccc12 (stereo not drawn) | 0.4 | inactive | –
12 | Cc1ccc(S(=O)(=O)C(C#N)c2nc3ccccc3nc2N2CCCC2)cc1C (stereo not drawn) | 1.7 | – | 59% (active)
13 | Cc1cc2oc3ccc(NCCC4CCCN4C)cc3c(=O)c2cc1C (stereo not drawn) | 6.6 | – | 73.2% (active)
14 | CCOc1ccc2[nH]c(=S)sc2c1 | 0 | inactive | –
15 | O=C(NCc1cccnc1)c1cc(C2CCCN(C(=O)C3CCCCC3)C2)on1 (stereo not drawn) | 0.6 | inactive | –
16 | COC(=O)C[C@@H]1C=C[C@@H](NC(=O)c2cccnc2)[C@@H](CO)O1 | 1.2 | inactive | –
17 | COc1cc(/C=C2/SC(=S)N(Cc3ccccc3)C2=O)cc(OC)c1O | 6.9 | – | 111% (active)
18 | CC(C)NC(=O)C1(C)CCCCN1Cc1cccc(C(F)(F)F)c1 (stereo not drawn) | 1.4 | inactive | –
19 | COC(=O)[C@]12CCCCC=C1N(Cc1ccc3c(c1)OCO3)C(=O)[C@H](CC(=O)N1CCOCC1)C2 | 1.1 | inactive | –
20 | CSCCC(NS(=O)(=O)c1ccc(C)cc1)C(=O)N1CCCC1 (stereo not drawn) | 1.3 | inactive | –
21 | CCCCC(=O)Nc1nc(C)c(-c2csc(Nc3ccc(Cl)cc3)n2)s1 | 0.8 | inactive | –
22 | Nc1c(C(=O)c2cccs2)sc2nsc(SCCN3CCCCC3)c12 | 6 | – | 344% (active)
23 | O=C(c1cc(-c2ccco2)nc2ccccc12)N(Cc1nnc(-c2ccc(Cl)cc2)o1)C1CC1 | 1.9 | – | 11.9% (active)
24 | CCNC(=O)c1cc2c(c(-c3cccc(-c4cncnc4)c3)n1)[C@H](CCO)N(C(C)=O)C2 | 0.5 | inactive | –
25 | CCC(C(=O)NC(C)(C)C)n1c(-c2ccccc2)nc2ccccc21 (stereo not drawn) | 2 | inactive | –
26 | c1ccc(Cc2c(-c3ccco3)nc3c4ccccc4ccn23)cc1 | 1.5 | inactive | –
27 | COc1ccc(C2CC(c3cccc(OC)c3)=NN2c2ccc(S(N)(=O)=O)cc2)cc1 (stereo not drawn) | 8.9 | – | 14.9% (active)

Row | Compound | GFP+ MAC1+ double positive [%] | outcome | normalized GFP-positive differentiation
28 | Cc1ccc(S(=O)(=O)NC(=O)COc2ccccc2C)cc1 | 0.4 | inactive | –
29 | COc1ccc(Cn2c(=O)oc3ccccc32)cc1 | 0.5 | inactive | –
30 | CCc1noc(C)c1C(=O)N1CCCC(N2CCN(c3ccc(F)cc3)CC2)C1 (stereo not drawn) | 5.3 | – | 46.7% (active)
31 | COc1ccc(S(=O)(=O)NCCCCOc2ccc(Cl)cc2)cc1 | 0.7 | inactive | –
32 | CCCOC(=O)Cc1c(O)c2ccccc2[nH]c1=O | 0.6 | inactive | –
33 | O=C1NC[C@H](CCCCN2CCN(CCc3ccccc3)C(=O)C2=O)N(CC2CCCCC2)C1=O | 0.5 | inactive | –
34 | C=C1C(=O)[C@]23C[C@H]1CCC2[C@@]1(C)C(C[C@@H]3O)[C@](C)(C(=O)O)CC[C@@H]1O (stereo partly drawn) | 3.8 | – | 13.1% (active)
35 | COc1ccc2nc(-c3ccccn3)ccc2c1 | 0.3 | inactive | –
36 | COCOc1cccc(CN2CCC(C)(Oc3ccc(SC)cc3)C2)c1 (stereo not drawn) | 0.7 | inactive | –
37 | Cc1cccc(CC2(O)C(=O)Nc3ccccc32)n1 (stereo not drawn) | 29.8 | – | 367% (active)
38 | COc1cccc(/C=C2\Sc3ccc(C(=O)NCC4CCCO4)cc3N(C)C2=O)c1 (stereo not drawn) | 3.7 | inactive | –
39 | Cc1ccc(CN2CC(N3CCC(Cc4ccccc4)CC3)CS2(=O)=O)cc1 (stereo not drawn) | 1.6 | inactive | –
40 | CSc1ccc(CN2CCC2(C)C(=O)Nc2ccc(C)c(O)c2)cc1 (stereo not drawn) | 0.4 | inactive | –
41 | N#Cc1ccc(-c2nc3c(Cl)cc(C(F)(F)F)cn3c2Cc2ccccc2C(F)(F)F)cc1 | 1.3 | inactive | –
42 | O=C(NC1CCCCC1)n1c(=O)oc2cc(S(=O)(=O)N3CCCCC3)ccc21 | 8.3 | inactive | –
43 | Cn1cnc(S(=O)(=O)N2C[C@@H](O)COC[C@@H]3O[C@H](CC(=O)NC4CCC4)CC[C@H]32)c1 | 3.2 | inactive | –
44 | CCOC(=O)[C@]12CCCC=C1N(CCC1=CCCCC1)C(=O)[C@H](CC(=O)N1CCSCC1)C2 | 4.4 | inactive | –
45 | CCOC(=O)[C@]12CCCC=C1N(Cc1cccc3ccccc13)C(=O)[C@H](CC(=O)NCC13CC4CC(CC(C4)C1)C3)C2 | 2.1 | inactive | –
46 | O=C(Nc1cccc2cccnc12)c1ccc2sc([C@H]3C[C@H](O)[C@@H](CO)O3)nc2c1 | 0.8 | inactive | –
47 | O=C(NCc1ccccc1Cl)C1CCCN1S(=O)(=O)c1ccc(F)cc1 (stereo not drawn) | 0.6 | inactive | –
48 | COc1ccccc1Cc1c(-c2ccc(Cl)cc2)nc2c3ccccc3ccn12 | 0.5 | inactive | –
49 | CSc1ncccc1C(=O)NC1CCCCCC1 | 4.7 | – | 171% (active)
50 | NC(c1csc(NC(=O)Nc2cccc(C(F)(F)F)c2)n1)C1CCCCC1 (stereo not drawn) | 1.4 | inactive | –
51 | COc1ccc(CCN=C2SCC(=O)N2Cc2ccccc2)cc1OC | 0.1 | inactive | –
52 | Cc1ccccc1OCC(=O)NCC(=O)OCC(=O)c1ccc2ccccc2c1 | 3.6 | – | 24.5% (active)
53 | COc1cccc(CNc2nc(NCc3cccs3)nc3ccsc23)c1 | 1.5 | inactive | –
54 | Cc1cccn2c(=O)c(C=O)c(Nc3ccc(S(N)(=O)=O)cc3)nc12 | 0.8 | inactive | –

Row | Compound | GFP+ MAC1+ double positive [%] | outcome | normalized GFP-positive differentiation
55 | NCCCCC(C(=O)O)N(C(=O)OCc1ccccc1)C(=O)OCc1ccccc1 (stereo not drawn) | 0.9 | inactive | –
56 | CCc1ccc(C(=O)OCC(=O)Nc2cccc(S(=O)(=O)NC3=NCCCCC3)c2)cc1 | 0.1 | inactive | –
57 | COc1ccc2nc(N3C(=O)C(O)=C(C(=O)c4ccco4)C3c3ccco3)sc2c1 (stereo not drawn) | 0.8 | inactive | –
58 | CN1/C(=c2/s/c(=C3/C(=O)N(c4ccccc4)NC3=Nc3ccccc3)n(C)c2=O)C(C)(C)c2ccccc21 | 13.2 | – | 200% (active)
59 | Cc1cc2nc(-c3ccco3)c(Cc3cccc(F)c3)n2c(C)c1Br | 0.9 | inactive | –
60 | Cc1cc(C)n(C(=O)c2ccc(C)c(S(=O)(=O)N3CCOCC3)c2)n1 | 3.4 | – | 11% (active)
61 | Cc1[nH]c2ccccc2c1C(=O)COC(=O)c1c(-c2ccccc2)noc1C | 0.6 | inactive | –
62 | Cc1ccc(CNC(=O)CN2CCN(Cc3ccc(Cl)cc3)C2=O)cc1 | 1 | inactive | –
63 | COc1cc2[nH]c(O)c(C=O)c2cc1OC | 0.7 | inactive | –
64 | O=C(CN1CCN(c2ccc(Cl)cc2)CC1)c1ccccc1 | 0.3 | inactive | –
65 | O=C(Nc1cccc(-n2cnnn2)c1)c1cccnc1 | 2 | inactive | –
66 | Cc1noc(C)c1C(=O)N1CCC1(C)C(=O)NS(=O)(=O)c1ccc(C#N)cc1 (stereo not drawn) | 1.2 | inactive | –
67 | CCc1nc2ccc(C(=O)Nc3cccc(OC)c3)cn2c1N(CCC(C)C)CCN(C)C | 1.2 | inactive | –
68 | Cc1nccn1-c1ccc(NC(=O)[C@H]2O[C@@H](n3ccc(=O)[nH]c3=O)[C@H](O)[C@@H]2O)cc1 | 1.7 | inactive | –
69 | OC(c1nc2ccc(F)cc2[nH]1)C(O)c1nc2ccc(F)cc2[nH]1 (stereo not drawn) | 0.4 | inactive | –
70 | O=C(OC1CC2CC1[C@H]1CCCCN1C2=O)N1CCOCC1 (stereo partly drawn) | 0.9 | inactive | –
71 | CCCCCCCNC(=O)C1(CC2CC(c3cccc(Br)c3)=NO2)CCN(C(=O)c2cc(OCC)c(OCC)c(OCC)c2)CC1 (stereo not drawn) | 7.1 | – | 26.1% (active)
72 | COc1cccc(-c2nc3n(n2)C(c2ccccc2Cl)C(C(N)=O)=C(C)N3)c1 (stereo not drawn) | 1.5 | inactive | –
73 | O[C@@H]1C[C@H](c2ccccc2)N(Cc2cccs2)C[C@H]1n1cc(C2CC2)nn1 | 0.6 | inactive | –
74 | CCCc1nc2ccccc2n1C(C)C(=O)NC(C)(C)C (stereo not drawn) | 3.7 | inactive | –
75 | CCOC(=O)C1=CCC2C(=O)N(Cc3ccccc3)C(=O)C12 (stereo not drawn) | 1.7 | inactive | –
76 | COc1ccc(N(CC(=O)N2CCCCCC2)S(=O)(=O)c2ccccc2)cc1 | 2.2 | inactive | –
77 | CC(C)CNC(=O)COC(=O)/C=C/c1ccccc1[N+](=O)[O-] | 4.9 | – | 14.3% (active)
78 | CS(=O)(=O)c1ccc2c(c1)SC1=NC(=O)/C(=C/c3ccco3)C(=N)N12 | 6.9 | inactive | –
79 | O=S1(=O)CC(N2CCN(c3ccccn3)CC2)CN1Cc1ccc(F)cc1 (stereo not drawn) | 0.9 | inactive | –

— PubChem BioAssay AID624256 (NMMLSC, 2012)
